Experimental data from PubChem BioAssay AID1159580 (chemical genetic matrix, 2015).
In all, about 5,500 compounds went through this assay and about 2,000 (36%) were called active. Another 18% or so got no clear call; they are omitted. Cut-off read from the data, not from the text of the source: active = normalized growth mostly below about 0.91 (no sharp cut-off); inconclusive = no clear call, values can overlap the other calls; inactive = mostly above about 0.92. The list shows a part of the results. Where a SMILES comes first, the peptide text is derived from it. [ ]: non-standard residue; d: D form. Orn = NCCC[CH](N)C(=O)O

Test: chemical genetic growth profiling, strain panel (AID 1159580);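 note: tested at 20 µM; growth read once vehicle control cultures reached saturation at 30 °C; 1 = growth at the plate median or of vehicle wells; lower values mean less growth of the strain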
Settings: growth OD

Measured: normalized growth

CC(C)CC1NC(=O)C(CCCN)NC(=O)C(C(C)C)NC(=O)C2CCCN2C(=O)C(Cc2ccccc2)NC(=O)C(CC(C)C)NC(=O)C(CCCN)NC(=O)C(C(C)C)NC(=O)C2CCCN2C(=O)C(Cc2ccccc2)NC1=O (stereo unspecified) (cyclo(FPV[Orn]LFPV[Orn]L); configuration not given here)
active: S. cerevisiae deletion strains, locus YKL009W, strain mrt4, stronger effect = lower value 1.4 [resistant] | S. cerevisiae deletion strains, locus YKL068W, stronger effect = lower value 1.25 [resistant] | S. cerevisiae deletion strains, locus YKL085W, strain MDH1 (second series), stronger effect = lower value 1.11 [resistant] | S. cerevisiae deletion strains, locus YKL085W, strain MDH1, stronger effect = lower value 1.11 [resistant] | S. cerevisiae deletion strains, locus YKR001C, strain vps1, stronger effect = lower value 0.236 | S. cerevisiae deletion strains, locus YLR039C, strain RIC1, stronger effect = lower value 0.328 | S. cerevisiae deletion strains, locus YLR262C, strain YPT6 (second series), stronger effect = lower value 0.293 | S. cerevisiae deletion strains, locus YLR262C, strain YPT6, stronger effect = lower value 0.285 | S. cerevisiae deletion strains, locus YMR231W, strain pep5, stronger effect = lower value 0.324 | S. cerevisiae deletion strains, locus YOL006C, strain TOP1, stronger effect = lower value 0.122 | S. cerevisiae deletion strains, locus YOR270C, strain vph1, stronger effect = lower value 0.468 | S. cerevisiae deletion strains, locus YPL051W, strain arl3, stronger effect = lower value 0.7
inactive: S. cerevisiae deletion strains, locus YKL160W, strain elf1, stronger effect = lower value 1.02 | S. cerevisiae deletion strains, locus YKL190W, strain CNB1, stronger effect = lower value 1.02 | S. cerevisiae deletion strains, locus YKR026C, strain gcn3, stronger effect = lower value 1.04 | S. cerevisiae deletion strains, locus YKR091W, strain srl3, stronger effect = lower value 1.02 | S. cerevisiae deletion strains, locus YLL001W, strain dnm1, stronger effect = lower value 1.03 | S. cerevisiae deletion strains, locus YLL026W, stronger effect = lower value 1.02 | S. cerevisiae deletion strains, locus YLL041C, strain sdh2, stronger effect = lower value 1.02 | S. cerevisiae deletion strains, locus YLR027C, strain aat2, stronger effect = lower value 1.01 | S. cerevisiae deletion strains, locus YLR058C, strain SHM2, stronger effect = lower value 1 | S. cerevisiae deletion strains, locus YLR102C, strain apc9, stronger effect = lower value 1.01 | S. cerevisiae deletion strains, locus YLR113W, strain HOG1, stronger effect = lower value 0.971 | S. cerevisiae deletion strains, locus YLR221C, strain rsa3, stronger effect = lower value 1.04 | S. cerevisiae deletion strains, locus YLR258W, strain gsy2, stronger effect = lower value 1.04 | S. cerevisiae deletion strains, locus YLR268W, strain sec22, stronger effect = lower value 0.989 | S. cerevisiae deletion strains, locus YLR320W, strain mms22, stronger effect = lower value 1.02 | S. cerevisiae deletion strains, locus YLR330W, strain CHS5, stronger effect = lower value 1.01 | S. cerevisiae deletion strains, locus YLR342W, strain FKS1 (second series), stronger effect = lower value 0.857 | S. cerevisiae deletion strains, locus YLR342W, strain FKS1, stronger effect = lower value 1.02 | S. cerevisiae deletion strains, locus YLR357W, strain rsc2, stronger effect = lower value 0.968 | S. cerevisiae deletion strains, locus YLR370C, strain arc18, stronger effect = lower value 0.927 | S. cerevisiae deletion strains, locus YLR371W, strain rom2, stronger effect = lower value 1.01 | S. cerevisiae deletion strains, locus YLR384C, strain iki3, stronger effect = lower value 1.03 | S. cerevisiae deletion strains, locus YLR418C, strain cdc73, stronger effect = lower value 0.932 | S. cerevisiae deletion strains, locus YML016C, strain PPZ1, stronger effect = lower value 1.01 | S. cerevisiae deletion strains, locus YML032C, strain rad52, stronger effect = lower value 0.989 | S. cerevisiae deletion strains, locus YML120C, strain ndi1, stronger effect = lower value 1.02 | S. cerevisiae deletion strains, locus YML124C, strain tub3, stronger effect = lower value 1 | S. cerevisiae deletion strains, locus YMR058W, strain fet3, stronger effect = lower value 1.03 | S. cerevisiae deletion strains, locus YMR078C, strain ctf18, stronger effect = lower value 1.01 | S. cerevisiae deletion strains, locus YMR125W, strain sto1, stronger effect = lower value 0.999 | S. cerevisiae deletion strains, locus YMR129W, stronger effect = lower value 1.02 | S. cerevisiae deletion strains, locus YMR205C, strain PFK2, stronger effect = lower value 1.02 | S. cerevisiae deletion strains, locus YMR223W, strain ubp8, stronger effect = lower value 0.978 | S. cerevisiae deletion strains, locus YMR263W, strain SAP30, stronger effect = lower value 1 | S. cerevisiae deletion strains, locus YMR307W, strain GAS1, stronger effect = lower value 0.833 | S. cerevisiae deletion strains, locus YNL067W, strain RPL9B, stronger effect = lower value 0.994 | S. cerevisiae deletion strains, locus YNL071W, strain lat1, stronger effect = lower value 1.03 | S. cerevisiae deletion strains, locus YNL128W, strain TEP1, stronger effect = lower value 1.03 | S. cerevisiae deletion strains, locus YNL153C, strain GIM3, stronger effect = lower value 1 | S. cerevisiae deletion strains, locus YNL183C, strain NPR1, stronger effect = lower value 0.948 | S. cerevisiae deletion strains, locus YNL209W, strain ssb2, stronger effect = lower value 1.01 | S. cerevisiae deletion strains, locus YNL233W, strain BNI4, stronger effect = lower value 0.982 | S. cerevisiae deletion strains, locus YNL248C, strain rpa49, stronger effect = lower value 1.03 | S. cerevisiae deletion strains, locus YNL250W, strain rad50, stronger effect = lower value 0.998 | S. cerevisiae deletion strains, locus YNL271C, strain bni1, stronger effect = lower value 0.995 | S. cerevisiae deletion strains, locus YNL298W, strain CLA4, stronger effect = lower value 0.967 | S. cerevisiae deletion strains, locus YNL307C, strain MCK1, stronger effect = lower value 0.991 | S. cerevisiae deletion strains, locus YNL322C, strain KRE1 (second series), stronger effect = lower value 1.06 | S. cerevisiae deletion strains, locus YNL322C, strain KRE1, stronger effect = lower value 1.01 | S. cerevisiae deletion strains, locus YNR049C, strain mso1, stronger effect = lower value 1.04 | S. cerevisiae deletion strains, locus YNR052C, strain pop2, stronger effect = lower value 0.984 | S. cerevisiae deletion strains, locus YOL012C, strain htz1 0.807 | S. cerevisiae deletion strains, locus YOL147C, strain pex11, stronger effect = lower value 1.01 | S. cerevisiae deletion strains, locus YOR001W, strain rrp6, stronger effect = lower value 1 | S. cerevisiae deletion strains, locus YOR061W, strain CKA2, stronger effect = lower value 1 | S. cerevisiae deletion strains, locus YOR069W, strain VPS5, stronger effect = lower value 1 | S. cerevisiae deletion strains, locus YOR070C, strain gyp1, stronger effect = lower value 1.03 | S. cerevisiae deletion strains, locus YOR080W, strain dia2, stronger effect = lower value 1.05 | S. cerevisiae deletion strains, locus YOR083W, strain WHI5, stronger effect = lower value 1.01 | S. cerevisiae deletion strains, locus YOR106W, strain vam3, stronger effect = lower value 1.01 | S. cerevisiae deletion strains, locus YOR136W, strain idh2, stronger effect = lower value 1 | S. cerevisiae deletion strains, locus YOR144C, strain elg1, stronger effect = lower value 1 | S. cerevisiae deletion strains, locus YOR184W, strain ser1, stronger effect = lower value 0.987 | S. cerevisiae deletion strains, locus YOR231W, strain MKK1, stronger effect = lower value 0.983 | S. cerevisiae deletion strains, locus YOR265W, strain rbl2, stronger effect = lower value 1.03 | S. cerevisiae deletion strains, locus YOR290C, strain snf2, stronger effect = lower value 0.973 | S. cerevisiae deletion strains, locus YOR316C, strain cot1, stronger effect = lower value 1.01 | S. cerevisiae deletion strains, locus YPL055C, strain LGE1, stronger effect = lower value 0.985 | S. cerevisiae deletion strains, locus YPL078C, strain atp4, stronger effect = lower value 1.02 | S. cerevisiae deletion strains, locus YPL106C, strain sse1, stronger effect = lower value 0.995 | S. cerevisiae deletion strains, locus YPL240C, strain hsp82, stronger effect = lower value 1.03 | S. cerevisiae deletion strains, locus YPL241C, strain CIN2, stronger effect = lower value 1.01 | S. cerevisiae deletion strains, locus YPL256C, strain CLN2, stronger effect = lower value 0.97 | S. cerevisiae deletion strains, locus YPR119W, strain clb2, stronger effect = lower value 1 | S. cerevisiae deletion strains, locus YPR141C, strain kar3, stronger effect = lower value 0.997 | S. cerevisiae deletion strains, locus YPR163C, strain tif3, stronger effect = lower value 0.953 | S. cerevisiae deletion strains, locus YPR167C, strain met16, stronger effect = lower value 1.01 | S. cerevisiae deletion strains, strain wtn01, stronger effect = lower value 0.988 | S. cerevisiae strains, strain wild type, stronger effect = lower value 1.04
